# Laboratory results from article PMC11062922 (Nature Chemical Biology, 2023).
# Read-outs that look alike come from different tables or passages of the source.
# Columns and labels:
# Settings in all cases: read-out: apparent Kd, n = 1
# [1] = system: AXL
# [2] = system: CAMKK2
# [3] = system: CDC7
# [4] = system: CDK4
# [5] = system: CDK6
# [6] = system: DYRK1A
# [7] = system: ERCC2
# [8] = compound concentrations:100 nM and 1000 nM (sheet 'Lestaurtinib' of Supplementary Table 1),run:Lestaurtinib_02443_R3,Plate:MR009
# [9] = compound concentrations:100 nM and 1000 nM (sheet 'Lestaurtinib' of Supplementary Table 1),run:Lestaurtinib_02487_R1,Plate:MR012
# [10] = compound concentrations:100 nM and 1000 nM (sheet 'Lestaurtinib' of Supplementary Table 1),run:Lestaurtinib_02496_R3,Plate:MR013
# [11] = compound concentrations:100 nM and 1000 nM (sheet 'Lestaurtinib' of Supplementary Table 1),run:Lestaurtinib_02572_R1,Plate:MR015
# [12] = compound concentrations:100 nM and 1000 nM (sheet 'Lestaurtinib' of Supplementary Table 1),run:Lestaurtinib_02724_R3,Plate:MR021
# [13] = compound concentrations:100 nM and 1000 nM (sheet 'Lestaurtinib' of Supplementary Table 1),run:Lestaurtinib_02339_R2,Plate:MR001
# [14] = compound concentrations:100 nM and 1000 nM (sheet 'Lestaurtinib' of Supplementary Table 1),run:Lestaurtinib_02437_R3,Plate:MR007
# [15] = compound concentrations:100 nM and 1000 nM (sheet 'Lestaurtinib' of Supplementary Table 1),run:Lestaurtinib_02473_R3,Plate:MR010
# [16] = compound concentrations:100 nM and 1000 nM (sheet 'Lestaurtinib' of Supplementary Table 1),run:Lestaurtinib_02496_R2,Plate:MR013
# [17] = compound concentrations:100 nM and 1000 nM (sheet 'Lestaurtinib' of Supplementary Table 1),run:Lestaurtinib_02367_R1,Plate:MR003
# [18] = compound concentrations:100 nM and 1000 nM (sheet 'Lestaurtinib' of Supplementary Table 1),run:Lestaurtinib_02896_R1,Plate:MR030
# [19] = compound concentrations:100 nM and 1000 nM (sheet 'Lestaurtinib' of Supplementary Table 1),run:Lestaurtinib_02407_R2,Plate:MR005
# [20] = compound concentrations:100 nM and 1000 nM (sheet 'Lestaurtinib' of Supplementary Table 1),run:Lestaurtinib_02443_R2,Plate:MR009
substance,measurement,setting,value
Lestaurtinib,potency estimated from few doses,[1]; [8],2130 nM
same,potency estimated from few doses,[1]; [9],600 nM
same,potency estimated from few doses,[1]; [10],2230 nM
same,potency estimated from few doses,[1]; [11],1420 nM
same,potency estimated from few doses,[1]; [12],1340 nM
same,potency estimated from few doses,[2]; [13],1820 nM
same,potency estimated from few doses,[2]; [14],149 nM
same,potency estimated from few doses,[2]; [15],1930 nM
same,potency estimated from few doses,[2]; [9],596 nM
same,potency estimated from few doses,[2]; [16],2180 nM
same,potency estimated from few doses,"[2]; compound concentrations:100 nM and 1000 nM (sheet 'Lestaurtinib' of Supplementary Table 1),run:Lestaurtinib_02566_R2,Plate:MR014",1960 nM
same,potency estimated from few doses,[2]; [11],1810 nM
same,potency estimated from few doses,[3]; [17],1400 nM
same,potency estimated from few doses,"[3]; compound concentrations:100 nM and 1000 nM (sheet 'Lestaurtinib' of Supplementary Table 1),run:Lestaurtinib_02367_R3,Plate:MR003",1000 nM
same,potency estimated from few doses,"[3]; compound concentrations:100 nM and 1000 nM (sheet 'Lestaurtinib' of Supplementary Table 1),run:Lestaurtinib_02381_R2,Plate:MR004",1530 nM
same,potency estimated from few doses,[3]; [15],2080 nM
same,potency estimated from few doses,"[3]; compound concentrations:100 nM and 1000 nM (sheet 'Lestaurtinib' of Supplementary Table 1),run:Lestaurtinib_02748_R3,Plate:MR024",1650 nM
same,potency estimated from few doses,"[3]; compound concentrations:100 nM and 1000 nM (sheet 'Lestaurtinib' of Supplementary Table 1),run:Lestaurtinib_02752_R1,Plate:MR025",1240 nM
same,potency estimated from few doses,"[3]; compound concentrations:100 nM and 1000 nM (sheet 'Lestaurtinib' of Supplementary Table 1),run:Lestaurtinib_02752_R2,Plate:MR025",1760 nM
same,potency estimated from few doses,"[3]; compound concentrations:100 nM and 1000 nM (sheet 'Lestaurtinib' of Supplementary Table 1),run:Lestaurtinib_02795_R3,Plate:MR022",1510 nM
same,potency estimated from few doses,[3]; [18],591 nM
same,potency estimated from few doses,"[3]; compound concentrations:100 nM and 1000 nM (sheet 'Lestaurtinib' of Supplementary Table 1),run:Lestaurtinib_02896_R2,Plate:MR030",1330 nM
same,potency estimated from few doses,"[3]; compound concentrations:100 nM and 1000 nM (sheet 'Lestaurtinib' of Supplementary Table 1),run:Lestaurtinib_03260_R2,Plate:MR033",1690 nM
same,potency estimated from few doses,"[4]; compound concentrations:100 nM and 1000 nM (sheet 'Lestaurtinib' of Supplementary Table 1),run:Lestaurtinib_02367_R2,Plate:MR003",2190 nM
same,potency estimated from few doses,[4]; [19],1650 nM
same,potency estimated from few doses,"[4]; compound concentrations:100 nM and 1000 nM (sheet 'Lestaurtinib' of Supplementary Table 1),run:Lestaurtinib_02438_R1,Plate:MR008",2240 nM
same,potency estimated from few doses,"[4]; compound concentrations:100 nM and 1000 nM (sheet 'Lestaurtinib' of Supplementary Table 1),run:Lestaurtinib_02438_R3,Plate:MR008",2250 nM
same,potency estimated from few doses,[4]; [20],2230 nM
same,potency estimated from few doses,"[4]; compound concentrations:100 nM and 1000 nM (sheet 'Lestaurtinib' of Supplementary Table 1),run:Lestaurtinib_02482_R3,Plate:MR011",2220 nM
same,potency estimated from few doses,"[4]; compound concentrations:100 nM and 1000 nM (sheet 'Lestaurtinib' of Supplementary Table 1),run:Lestaurtinib_02606_R1,Plate:MR019",1720 nM
same,potency estimated from few doses,[4]; [12],1990 nM
same,potency estimated from few doses,"[4]; compound concentrations:100 nM and 1000 nM (sheet 'Lestaurtinib' of Supplementary Table 1),run:Lestaurtinib_02766_R2,Plate:MR027",1370 nM
same,potency estimated from few doses,[4]; [18],1400 nM
same,potency estimated from few doses,"[5]; compound concentrations:100 nM and 1000 nM (sheet 'Lestaurtinib' of Supplementary Table 1),run:Lestaurtinib_02339_R3,Plate:MR001",1400 nM
same,potency estimated from few doses,[5]; [17],1630 nM
same,potency estimated from few doses,"[5]; compound concentrations:100 nM and 1000 nM (sheet 'Lestaurtinib' of Supplementary Table 1),run:Lestaurtinib_02381_R1,Plate:MR004",1670 nM
same,potency estimated from few doses,[5]; [19],1670 nM
same,potency estimated from few doses,[5]; [8],2020 nM
same,potency estimated from few doses,[5]; [10],1830 nM
same,potency estimated from few doses,"[5]; compound concentrations:100 nM and 1000 nM (sheet 'Lestaurtinib' of Supplementary Table 1),run:Lestaurtinib_02601_R1,Plate:MR018",1350 nM
same,potency estimated from few doses,"[5]; compound concentrations:100 nM and 1000 nM (sheet 'Lestaurtinib' of Supplementary Table 1),run:Lestaurtinib_02765_R3,Plate:MR026",1590 nM
same,potency estimated from few doses,[5]; [18],1370 nM
same,potency estimated from few doses,"[5]; compound concentrations:100 nM and 1000 nM (sheet 'Lestaurtinib' of Supplementary Table 1),run:Lestaurtinib_03260_R1,Plate:MR033",914 nM
same,potency estimated from few doses,"[5]; compound concentrations:100 nM and 1000 nM (sheet 'Lestaurtinib' of Supplementary Table 1),run:Lestaurtinib_03260_R3,Plate:MR033",157 nM
same,potency estimated from few doses,[6]; [13],2310 nM
same,potency estimated from few doses,"[6]; compound concentrations:100 nM and 1000 nM (sheet 'Lestaurtinib' of Supplementary Table 1),run:Lestaurtinib_02381_R3,Plate:MR004",820 nM
same,potency estimated from few doses,[6]; [20],1580 nM
same,potency estimated from few doses,"[6]; compound concentrations:100 nM and 1000 nM (sheet 'Lestaurtinib' of Supplementary Table 1),run:Lestaurtinib_02566_R1,Plate:MR014",1580 nM
same,potency estimated from few doses,"[6]; compound concentrations:100 nM and 1000 nM (sheet 'Lestaurtinib' of Supplementary Table 1),run:Lestaurtinib_02577_R2,Plate:MR016",1670 nM
same,potency estimated from few doses,[6]; [12],987 nM
same,potency estimated from few doses,"[6]; compound concentrations:100 nM and 1000 nM (sheet 'Lestaurtinib' of Supplementary Table 1),run:Lestaurtinib_02766_R1,Plate:MR027",1760 nM
same,potency estimated from few doses,[6]; [18],1690 nM
same,potency estimated from few doses,"[6]; compound concentrations:100 nM and 1000 nM (sheet 'Lestaurtinib' of Supplementary Table 1),run:Lestaurtinib_03172_R3,Plate:MR031",1440 nM
same,potency estimated from few doses,[7]; [14],1320 nM
same,potency estimated from few doses,[7]; [9],161 nM
same,potency estimated from few doses,[7]; [16],1440 nM
